From the supplement of paper PMC3545927
The other results are listed elsewhere or left out. The hit rate among all sequences tested is not known here.

Molecular target: furin, P09958
Experiment: furin cleavage Z-score vs untreated control; higher = more cleavage, active = 3.5 or more, inactive = 1 or less, 8 variable residues between constant flanks
Outline: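 The cleavage Z-score is the log read count relative to furin-free reactions, lowess-adjusted and scaled by median absolute deviation. Counts came from sequencing DNA released from bead-bound 8-mer peptide–cDNA fusions after digestion with purified furin for 7.5, 15 or 30 min.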
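Further: purified furin at 1:10 enzyme:substrate in 50 mM HEPES pH 7.5.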

Sequence of furin, P09958 (P09958 whole entry): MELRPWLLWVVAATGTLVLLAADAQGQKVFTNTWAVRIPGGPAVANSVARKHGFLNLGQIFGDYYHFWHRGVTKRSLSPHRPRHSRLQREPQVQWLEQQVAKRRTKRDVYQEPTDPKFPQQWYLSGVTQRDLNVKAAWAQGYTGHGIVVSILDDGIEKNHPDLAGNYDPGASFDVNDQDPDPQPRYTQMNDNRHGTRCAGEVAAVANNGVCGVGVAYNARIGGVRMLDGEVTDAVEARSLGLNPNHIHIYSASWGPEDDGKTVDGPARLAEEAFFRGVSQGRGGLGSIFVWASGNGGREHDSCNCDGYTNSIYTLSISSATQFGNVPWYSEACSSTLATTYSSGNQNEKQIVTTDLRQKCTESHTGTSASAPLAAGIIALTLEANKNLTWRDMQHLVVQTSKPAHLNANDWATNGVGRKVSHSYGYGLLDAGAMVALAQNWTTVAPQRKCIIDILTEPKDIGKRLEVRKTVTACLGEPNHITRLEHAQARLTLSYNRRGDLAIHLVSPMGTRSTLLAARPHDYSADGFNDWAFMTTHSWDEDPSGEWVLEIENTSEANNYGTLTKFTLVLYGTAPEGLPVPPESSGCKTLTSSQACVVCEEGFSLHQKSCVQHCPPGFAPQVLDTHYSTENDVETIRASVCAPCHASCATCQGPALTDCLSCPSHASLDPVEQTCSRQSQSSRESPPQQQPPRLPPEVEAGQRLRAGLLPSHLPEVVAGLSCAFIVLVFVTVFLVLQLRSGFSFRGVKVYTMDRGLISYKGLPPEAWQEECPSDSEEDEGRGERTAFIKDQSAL

B1: HC1825 (peptide)
chain: CALTPCSGSWAGNASASA
In the case of B1, the “furin cleavage Z-score” value (7.5 min) is reported as -0.28 (inactive), the “furin cleavage Z-score” value (15 min) is reported as -0.817 (inactive) and the “furin cleavage Z-score” value (30 min) is reported as -0.734 (inactive).

B2: FS-1714 (peptide)
chain: CARHKRGRGDAGNASASA
In the case of B2, the “furin cleavage Z-score” value (7.5 min) is reported as 0.301 (inactive), the “furin cleavage Z-score” value (15 min) is reported as 2.2 and the “furin cleavage Z-score” value (30 min) is reported as 1.5.

B3: FS-3040 (peptide)
chain: CARQNRGFRAAGNASASA
B3 was tested, and the “furin cleavage Z-score” value (7.5 min) was -0.161 (inactive), the “furin cleavage Z-score” value (15 min) was 0.266 (inactive) and the “furin cleavage Z-score” value (30 min) was 0.111 (inactive).

B4: FS-1715 (peptide)
chain: CARHLREVGDAGNASASA
With B4 the “furin cleavage Z-score” value (7.5 min) was 2.58, the “furin cleavage Z-score” value (15 min) was 3.76 (active) and the “furin cleavage Z-score” value (30 min) was 3.94 (active).

B5: FS-1916 (peptide)
chain: CARQNRSVRLAGNASASA
B5 was tested, and the “furin cleavage Z-score” value (7.5 min) was 2.12, the “furin cleavage Z-score” value (15 min) was 3.53 (active) and the “furin cleavage Z-score” value (30 min) was 4 (active).

B6: HC1222 (peptide)
chain: CATELDGVRLAGNASASA
B6 was tested, and the “furin cleavage Z-score” value (7.5 min) was -1.97 (inactive), the “furin cleavage Z-score” value (15 min) was -0.317 (inactive) and the “furin cleavage Z-score” value (30 min) was -1.04 (inactive).

B7: FS-493 (peptide)
chain: CARQNREKRFAGNASASA
With B7 the “furin cleavage Z-score” value (7.5 min) was 8.07 (active), the “furin cleavage Z-score” value (15 min) was 9.73 (active) and the “furin cleavage Z-score” value (30 min) was 9.9 (active).

B8: FS-956 (peptide)
chain: CARQNRWKRQAGNASASA
B8 was tested, and the “furin cleavage Z-score” value (7.5 min) was 13.6 (active), the “furin cleavage Z-score” value (15 min) was 16.1 (active) and the “furin cleavage Z-score” value (30 min) was 9.49 (active).

B9: HC1206 (peptide)
chain: CAVEIRQVGDAGNASASA
In the case of B9, the “furin cleavage Z-score” value (7.5 min) is reported as -0.56 (inactive), the “furin cleavage Z-score” value (15 min) is reported as -1.09 (inactive) and the “furin cleavage Z-score” value (30 min) is reported as -1.86 (inactive).

B10: HC829 (peptide)
chain: CAETAGARLVAGNASASA
With B10 the “furin cleavage Z-score” value (7.5 min) was 1.45, the “furin cleavage Z-score” value (15 min) was 1.12 and the “furin cleavage Z-score” value (30 min) was -1.04 (inactive).

B11: HC568 (peptide)
chain: CAAASCGGVVAGNASASA
With B11 the “furin cleavage Z-score” value (7.5 min) was -0.496 (inactive), the “furin cleavage Z-score” value (15 min) was -0.825 (inactive) and the “furin cleavage Z-score” value (30 min) was 0.0661 (inactive).

B12: HC2081 (peptide)
chain: CAVVCCSMNYAGNASASA
In the case of B12, the “furin cleavage Z-score” value (7.5 min) is reported as -0.198 (inactive), the “furin cleavage Z-score” value (15 min) is reported as -1.19 (inactive) and the “furin cleavage Z-score” value (30 min) is reported as -1.03 (inactive).

B13: HC381 (peptide)
chain: CALFYHHKFNAGNASASA
For B13, the “furin cleavage Z-score” value (7.5 min) was -0.625 (inactive), the “furin cleavage Z-score” value (15 min) was -2.1 (inactive) and the “furin cleavage Z-score” value (30 min) was -0.731 (inactive).

B14: FS-706 (peptide)
chain: CARHLREKRFAGNASASA
B14 was tested, and the “furin cleavage Z-score” value (7.5 min) was 6.75 (active), the “furin cleavage Z-score” value (15 min) was 9.12 (active) and the “furin cleavage Z-score” value (30 min) was 10.1 (active).

B15: FS-2940 (peptide)
chain: CARHLRNVYAAGNASASA
For B15, the “furin cleavage Z-score” value (7.5 min) was 0.638 (inactive), the “furin cleavage Z-score” value (15 min) was -0.594 (inactive) and the “furin cleavage Z-score” value (30 min) was 1.3.

B16: FS-2939 (peptide)
chain: CARHLRANMTAGNASASA
With B16 the “furin cleavage Z-score” value (7.5 min) was -0.54 (inactive), the “furin cleavage Z-score” value (15 min) was -1.02 (inactive) and the “furin cleavage Z-score” value (30 min) was -1.63 (inactive).

B17: HC1711 (peptide)
chain: CAMEDCSQHLAGNASASA
B17 was tested, and the “furin cleavage Z-score” value (7.5 min) was 0.722 (inactive), the “furin cleavage Z-score” value (15 min) was 2.02 and the “furin cleavage Z-score” value (30 min) was 1.16.

B18: HC682 (peptide)
chain: CAIITSLTGRAGNASASA
With B18 the “furin cleavage Z-score” value (7.5 min) was -0.473 (inactive), the “furin cleavage Z-score” value (15 min) was 0.458 (inactive) and the “furin cleavage Z-score” value (30 min) was 0.0661 (inactive).

B19: HC2273 (peptide)
chain: CARLEVVTSTAGNASASA
With B19 the “furin cleavage Z-score” value (7.5 min) was 0.609 (inactive), the “furin cleavage Z-score” value (15 min) was 1.11 and the “furin cleavage Z-score” value (30 min) was -1.08 (inactive).

B20: FS-2429 (peptide)
chain: CARLARFADGAGNASASA
In the case of B20, the “furin cleavage Z-score” value (7.5 min) is reported as -1.13 (inactive), the “furin cleavage Z-score” value (15 min) is reported as 2.8 and the “furin cleavage Z-score” value (30 min) is reported as 0.514 (inactive).

B21: FS-3002 (peptide)
chain: CARNARHADGAGNASASA
B21 was tested, and the “furin cleavage Z-score” value (7.5 min) was 3.28, the “furin cleavage Z-score” value (15 min) was 5.44 (active) and the “furin cleavage Z-score” value (30 min) was 3.84 (active).

B22: FS-1755 (peptide)
chain: CARNARIVHLAGNASASA
For B22, the “furin cleavage Z-score” value (7.5 min) was 0.861 (inactive), the “furin cleavage Z-score” value (15 min) was 0.108 (inactive) and the “furin cleavage Z-score” value (30 min) was -0.00636 (inactive).

B23: FS-3003 (peptide)
chain: CARNARNVSQAGNASASA
For B23, the “furin cleavage Z-score” value (7.5 min) was 4.25 (active), the “furin cleavage Z-score” value (15 min) was 6.14 (active) and the “furin cleavage Z-score” value (30 min) was 5.98 (active).

B24: HC199 (peptide)
chain: CAAQPGYPWPAGNASASA
B24 was tested, and the “furin cleavage Z-score” value (7.5 min) was 0.109 (inactive), the “furin cleavage Z-score” value (15 min) was 0.367 (inactive) and the “furin cleavage Z-score” value (30 min) was 0.143 (inactive).

B25: HC1237 (peptide)
chain: CAEYPVGSQLAGNASASA
B25 was tested, and the “furin cleavage Z-score” value (7.5 min) was -1.22 (inactive), the “furin cleavage Z-score” value (15 min) was -1.49 (inactive) and the “furin cleavage Z-score” value (30 min) was -1.3 (inactive).

B26: HC1012 (peptide)
chain: CAREFDEMEEAGNASASA
With B26 the “furin cleavage Z-score” value (7.5 min) was -0.916 (inactive), the “furin cleavage Z-score” value (15 min) was -1.39 (inactive) and the “furin cleavage Z-score” value (30 min) was -1.93 (inactive).

B27: HC2572 (peptide)
chain: CASTPCSAHEAGNASASA
B27 was tested, and the “furin cleavage Z-score” value (7.5 min) was -0.869 (inactive), the “furin cleavage Z-score” value (15 min) was -0.151 (inactive) and the “furin cleavage Z-score” value (30 min) was 0.67 (inactive).

B28: FS-3260 (peptide)
chain: CARQKRSMEEAGNASASA
For B28, the “furin cleavage Z-score” value (7.5 min) was 7.94 (active), the “furin cleavage Z-score” value (15 min) was 7.89 (active) and the “furin cleavage Z-score” value (30 min) was 8.14 (active).

B29: FS-2244 (peptide)
chain: CARVNRSVHEAGNASASA
For B29, the “furin cleavage Z-score” value (7.5 min) was 0.826 (inactive), the “furin cleavage Z-score” value (15 min) was 3.34 and the “furin cleavage Z-score” value (30 min) was 3.78 (active).

B30: FS-3036 (peptide)
chain: CARQKRSIHEAGNASASA
With B30 the “furin cleavage Z-score” value (7.5 min) was 9.78 (active), the “furin cleavage Z-score” value (15 min) was 11 (active) and the “furin cleavage Z-score” value (30 min) was 9.29 (active).

B31: FS-1813 (peptide)
chain: CAVEKRGVHEAGNASASA
In the case of B31, the “furin cleavage Z-score” value (7.5 min) is reported as -1.62 (inactive), the “furin cleavage Z-score” value (15 min) is reported as -0.803 (inactive) and the “furin cleavage Z-score” value (30 min) is reported as -0.675 (inactive).

B32: FS-2174 (peptide)
chain: CARQTRSSTEAGNASASA
For B32, the “furin cleavage Z-score” value (7.5 min) was 0.51 (inactive), the “furin cleavage Z-score” value (15 min) was 2.13 and the “furin cleavage Z-score” value (30 min) was 2.17.

B33: FS-2587 (peptide)
chain: CARQKRSINLAGNASASA
With B33 the “furin cleavage Z-score” value (7.5 min) was 7.01 (active), the “furin cleavage Z-score” value (15 min) was 6.9 (active) and the “furin cleavage Z-score” value (30 min) was 10.1 (active).

B34: HC816 (peptide)
chain: CADIIICDECAGNASASA
In the case of B34, the “furin cleavage Z-score” value (7.5 min) is reported as -1.61 (inactive), the “furin cleavage Z-score” value (15 min) is reported as -0.956 (inactive) and the “furin cleavage Z-score” value (30 min) is reported as 0.174 (inactive).

B35: FS-3035 (peptide)
chain: CARQKREIDVAGNASASA
With B35 the “furin cleavage Z-score” value (7.5 min) was 10.8 (active), the “furin cleavage Z-score” value (15 min) was 12.7 (active) and the “furin cleavage Z-score” value (30 min) was 11.5 (active).

B36: FS-1767 (peptide)
chain: CARQIRYSVPAGNASASA
With B36 the “furin cleavage Z-score” value (7.5 min) was 0.304 (inactive), the “furin cleavage Z-score” value (15 min) was 0.942 (inactive) and the “furin cleavage Z-score” value (30 min) was -0.474 (inactive).

B37: FS-2754 (peptide)
chain: CARQKRIIGGAGNASASA
For B37, the “furin cleavage Z-score” value (7.5 min) was -1.16 (inactive), the “furin cleavage Z-score” value (15 min) was -0.537 (inactive) and the “furin cleavage Z-score” value (30 min) was 0.0214 (inactive).

B38: FS-2443 (peptide)
chain: CARQIRGLEEAGNASASA
B38 was tested, and the “furin cleavage Z-score” value (7.5 min) was 0.837 (inactive), the “furin cleavage Z-score” value (15 min) was 3.93 (active) and the “furin cleavage Z-score” value (30 min) was 3.31.

B39: FS-2507 (peptide)
chain: CARQKRSIVVAGNASASA
In the case of B39, the “furin cleavage Z-score” value (7.5 min) is reported as 7.83 (active), the “furin cleavage Z-score” value (15 min) is reported as 9.33 (active) and the “furin cleavage Z-score” value (30 min) is reported as 8.84 (active).

B40: HC583 (peptide)
chain: CAWLQYFLTRAGNASASA
B40 was tested, and the “furin cleavage Z-score” value (7.5 min) was -0.459 (inactive), the “furin cleavage Z-score” value (15 min) was -0.712 (inactive) and the “furin cleavage Z-score” value (30 min) was -0.977 (inactive).

B41: HC516 (peptide)
chain: CASWAIKWEYAGNASASA
B41 was tested, and the “furin cleavage Z-score” value (7.5 min) was -0.904 (inactive), the “furin cleavage Z-score” value (15 min) was -1.39 (inactive) and the “furin cleavage Z-score” value (30 min) was 0.896 (inactive).

B42: FS-2411 (peptide)
chain: CARAVRSINEAGNASASA
With B42 the “furin cleavage Z-score” value (7.5 min) was 6.03 (active), the “furin cleavage Z-score” value (15 min) was 6.9 (active) and the “furin cleavage Z-score” value (30 min) was 7.81 (active).

B43: FS-2412 (peptide)
chain: CARDQRDKDGAGNASASA
B43 was tested, and the “furin cleavage Z-score” value (7.5 min) was 0.132 (inactive), the “furin cleavage Z-score” value (15 min) was -0.98 (inactive) and the “furin cleavage Z-score” value (30 min) was -1.37 (inactive).

B44: FS-2346 (peptide)
chain: CARKRRDTGGAGNASASA
B44 was tested, and the “furin cleavage Z-score” value (7.5 min) was 5.14 (active), the “furin cleavage Z-score” value (15 min) was 4.44 (active) and the “furin cleavage Z-score” value (30 min) was 2.79.

B45: FS-2539 (peptide)
chain: CAETKRSINEAGNASASA
In the case of B45, the “furin cleavage Z-score” value (7.5 min) is reported as -1.27 (inactive), the “furin cleavage Z-score” value (15 min) is reported as -0.817 (inactive) and the “furin cleavage Z-score” value (30 min) is reported as -0.177 (inactive).

B46: FS-1709 (peptide)
chain: CARGLRSIMEAGNASASA
B46 was tested, and the “furin cleavage Z-score” value (7.5 min) was -0.826 (inactive), the “furin cleavage Z-score” value (15 min) was 0.557 (inactive) and the “furin cleavage Z-score” value (30 min) was 1.78.

B47: FS-2272 (peptide)
chain: CARKRRSKSRAGNASASA
B47 was tested, and the “furin cleavage Z-score” value (7.5 min) was 5.87 (active), the “furin cleavage Z-score” value (15 min) was 6.56 (active) and the “furin cleavage Z-score” value (30 min) was 5.23 (active).

B48: FS-1858 (peptide)
chain: CARKRRSQDGAGNASASA
In the case of B48, the “furin cleavage Z-score” value (7.5 min) is reported as 8.67 (active), the “furin cleavage Z-score” value (15 min) is reported as 10.1 (active) and the “furin cleavage Z-score” value (30 min) is reported as 6.23 (active).
